Measured values as given in the supplement of paper PMC5407854, “Inhibitor of ppGalNAc-T3-mediated O-glycosylation blocks cancer cell invasiveness and lowers FGF23 levels” (eLife, 2017).
Whole data set: some 1,700 compounds, median “T2 sensor activation Q score (MG/GFP ratio z-score vs DMSO controls)” near 0.3, cut for the highest 2% near 1.9. Shown is part of a subset that was picked to be rich in the highest values.

system: ppGalNAc-T2 sensor; assay: T2 sensor activation Q score (MG/GFP ratio z-score vs DMSO controls) (SD units); higher = more sensor activation (inhibition of ppGalNAc-T2 glycosylation); settings: HEK293 sensor cells; 10 µM; 6 h
Procedure: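 Cells were treated with compound at 10 uM for 6 h, then MG/GFP ratio was read by flow cytometry (10,000 cells per well, duplicate wells). Q = (R - R_neg)/SD_neg relative to DMSO vehicle controls; the signal rises when the glycosyltransferase is inhibited.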

SMILES	T2 sensor activation Q score
CCCCCCCCC(=O)c1c(OC)oc(C=O)cc1=O	0.5
CCOP(=O)(OCC)/C(C#N)=C/c1ccc(-c2ccc(F)cc2F)o1	-0.9
O=S1(=O)CCC(N(N=Cc2ccco2)c2ccccc2)C1 (stereo not drawn)	-0.2
CCOC(=O)Nc1ccc2nc(Sc3ccc(Cl)cc3)sc2c1	0.35
FC(F)(F)c1cccc(OCC2CNC(=S)O2)c1 (stereo not drawn)	0.65
C(COC1CC2CC1C1C2CC2OC21)OC1CC2CC1C1C2CC2OC21 (stereo not drawn)	0.15
COC(=O)c1cc2c(n1S(=O)(=O)c1ccc(C)cc1)C(=O)C(=O)c1[nH]cc(C(=O)OCc3ccccc3)c1-2	2
O=C(c1ccccc1)c1ccc(Sc2ccc([N+](=O)[O-])cc2)cc1	7.7
Cc1cccc(C(O)C(O)c2cccc(C)n2)n1 (stereo not drawn)	0.55
O=[N+]([O-])c1cccc(/C=C/c2ccccn2)c1	-1.2
CC(=O)Nc1ccc(OC(=O)Oc2ccc(NC(C)=O)cc2)cc1	1.2
CCc1nc(N)nc(N)c1-c1ccc(N(C)Cc2ccccc2)c([N+](=O)[O-])c1	-1.25
Cc1ccc(Nc2n[nH]c(=S)s2)cc1F	-0.95
COc1ccccc1NC(=O)Oc1cccc(OC(=O)c2ccccc2)c1	0.2
CC[C@]1(O)C[C@@H]2CN(CCc3c([nH]c4ccccc34)[C@@](C(=O)OC)(c3cc4c(cc3OC)N(C)[C@H]3[C@@](O)(C(=O)OC)[C@H](OC(C)=O)[C@]5(CC)C=CCN6CC[C@]43[C@@H]65)C2)C1	2.05
S=c1[nH]c2ccccc2c2ccccc12	1.95
Cc1nnc(-n2cccc2)s1	1.4
Clc1ccc(Oc2nc3c(Cl)cccc3s2)cc1Cl	0.85
Cn1c(=O)c2c(nc(N3CCCCC3)n2C)n(C)c1=O	-0.7
CCSc1nc(=S)cc(C)[nH]1	-0.1
O=C(Nc1ccsn1)c1ccc(Cl)cc1Cl	1.25

SMILES	T2 sensor activation Q score
Nc1nc(N)c2c(ccc3nccc32)[nH]1	1.3
Oc1ccc(Cc2ccccc2Cl)c(O)c1	1.95
c1ccc2c(c1)nnn2-c1ccncc1	-0.1
O=c1[nH]cc(Cl)cc1Cl	0.5
CC1=NCC(C)c2ccccc21 (stereo not drawn)	3.25
CCOC(=O)C(C)c1c(C(=O)c2ccc(C)nc2)c2ccccc2n1C (stereo not drawn)	0.9
C#CC1(N2CCCCC2)CCCCC1	0.8
CC(=O)OCC1OC(COC(C)=O)(c2ccc(C)cc2)C(OC(C)=O)C1OC(C)=O (stereo not drawn)	0.15
Cc1c(Cl)cccc1Nc1ncccc1C(=O)OCC(O)CO (stereo not drawn)	-0.65
COC(=O)c1ccc(Cn2cnc3c(Cl)ncnc32)cc1	1.6
CCN(CC)CCNc1c(C)cc(CO)c(Cl)c1C	0.25
Nc1ccc(-c2nc3nc(N)nc(N)c3nc2-c2ccc(N)cc2)cc1	4.95
CC[C@]1(O)C[C@H]2CN(CCc3c([nH]c4ccccc34)[C@@](C(=O)OC)(c3cc4c(cc3OC)N(C=O)[C@H]3[C@@](O)(C(=O)OC)[C@H](OC(C)=O)[C@]5(CC)C=CCN6CC[C@]43[C@@H]65)C2)C1	1.4
COc1cc2c(cc1OC)C(=O)Cc1ccc3c(c1CN(C)CC2)OCO3	1.1
Nc1n[nH]c(-c2ccccc2)n1	0.75
NC(=O)c1nnsc1-c1ccc(-c2snnc2C(N)=O)cc1	1.7
COc1ccc(Nc2cc(Cl)ccc2C(=O)O)cn1	2.25
Clc1ccc2nc3ccccc3cc2c1	1.3
CN(C)c1ccc(/C=N\NC(=O)c2cnc3ccccc3c2)cc1	-0.3
Nc1cc(Nc2ccc(Br)cc2)nc(N)n1	0.6
CC(=NNC(N)=O)c1ccc(Cl)c(-n2cccc2)c1	0.6

SMILES	T2 sensor activation Q score
O=C1c2ccccc2C(=Cc2cccnc2)c2ccccc21	0.2
O=C(Nc1ccc(Br)cc1)Nc1ccccc1Cl	-0.9
COc1ccc2nc3cc(Cl)ccc3c(Nc3cc(C(C)C)c(O)cc3C)c2c1	0.55
N#C/C(=C\c1c[nH]c2ccccc12)C(N)=O	0.8
O=C1C2C3C=CC(O3)C2C(=O)N1Nc1ccccc1 (stereo not drawn)	0.25
Cc1cc(N)c2cc(NC(=O)C=Cc3ccccc3Cl)ccc2n1	1.5
CCN1CCCCC(=NO)C(=NO)CCCC1	1.05
Cn1ncc2c(Sc3ccc(Cl)cc3)ncnc21	1.3
C=C(C)C(=O)Oc1ccc(N=Nc2ccc(C)cc2)ccc1=O	1.1
c1ccc(-c2nnc3oc(-c4cccs4)nn23)cc1	-1.05
Cc1cn(C2CC(O)C(CO)O2)c(=O)n(Cc2ccccc2)c1=O (stereo not drawn)	0.85
CCCCCC(=O)N1CCCCC1	-1.85
CCC(=Cc1ccc(CC)cn1)CC	1.85
c1coc(CNc2ncnc3[nH]ncc23)c1	0.7
C=C1SC(=Nc2c(C)cccc2Cl)N(C(=O)c2sc3ccccc3c2Cl)C12CCCCC2	1.1
CCOC(=O)N1CCN(Cc2c(O)ccc3ccccc23)CC1	-0.05
c1ccc2[nH]c(-c3ccncc3)nc2c1	-1.1
Cc1cc(-n2cnc3c(=O)[nH]cnc32)ccc1N	1.35
NC(=O)NC(=O)c1nccnc1C(=O)O	-0.2
CC(=O)c1c(O)c(C)c(O)c2c1OC1=CC(=O)/C(=C(/C)N)C(=O)C12C (stereo not drawn)	-1.2
Cc1nccnc1Sc1ccccc1	-0.2
